Screening results deposited in PubChem BioAssay by National Center for Advancing Translational Sciences (NCATS).
Rows were chosen to be rich in hits. Some 7.4% of all compounds tested hit in one or more screens of this group.
ELG1 genotoxic – inducers of genotoxicity in HEK293T ELG1-luciferase cells. HEK293T ELG1-luciferase reporter, luminescence, 16 h. Potency, µM (titrated, usually from 46 µM), inactives show at the highest dose activity change, positive = activation, actives largely listed as activators. hit rate 1.3% among 330,000. AID 504466; further: % of control where 0% means no effect; nearly all actives have a fitted effect of over 60% in size
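Step 1: seed 2,000 HEK293T ELG1-luciferase cells per well. Step 2: add compound or DMSO, incubate 16 hr at 37 °C. Step 3: ONE-Glo, 30 min at room temperature, read luminescence.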
Rab9 promoter act – activates the Rab9 promoter | Huh7 Rab9 promoter-luciferase reporter, luminescence, 24 h | Potency, µM (doses to about 9.22 µM), for inactives: at the highest dose activation, negative = inhibition, hits mostly activators | hit rate 2.8% among 320,000; further: % of control where 0% means no effect; nearly all actives have a fitted effect of over 60% in size
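Cell-based reporter: Huh7 stable for Rab9 promoter-driven luciferase, plated in reduced-serum medium with 10% FBS at 1500 cells/well, compound-treated 24 h at 37 °C, luminescence read after 10 min reagent.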
p53 reactivator – re-activators of mutant p53; Potency, µM (top dose mostly 92.2 µM), without a hit: top-dose activity change, positive = activation, most hits filed as activators; hit rate 0.063% among 320,000; H1299 p53-A138V BP100-luciferase reporter, luminescence, 24 h; further: % of control where 0% means no effect; nearly all actives have a fitted effect of over 45% in size
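p53-null H1299 cells stably carrying temperature-sensitive p53-A138V and a BP100-luciferase reporter were pinned with compounds (4-point, 1:5 series) and held 24 hrs at 37 deg C. Luminescence was read 10 min after detection reagent.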
FLuc counter – firefly luciferase modulation, counter-screen for miR-21 project; AID 588342; purified FLuc, Km substrates, luminescence inhibition; Potency, µM (top dose mostly 57.5 µM), inactives show at the highest dose activity change, negative = inhibition, usual class: inhibitors; hit rate 6.9% among 360,000; P08659;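 further: plate controls were vehicle for no effect and reference inhibitor for full effect; nearly all actives have a fitted effect of over 55% in size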
Target sequence (P08659 whole entry, looked up): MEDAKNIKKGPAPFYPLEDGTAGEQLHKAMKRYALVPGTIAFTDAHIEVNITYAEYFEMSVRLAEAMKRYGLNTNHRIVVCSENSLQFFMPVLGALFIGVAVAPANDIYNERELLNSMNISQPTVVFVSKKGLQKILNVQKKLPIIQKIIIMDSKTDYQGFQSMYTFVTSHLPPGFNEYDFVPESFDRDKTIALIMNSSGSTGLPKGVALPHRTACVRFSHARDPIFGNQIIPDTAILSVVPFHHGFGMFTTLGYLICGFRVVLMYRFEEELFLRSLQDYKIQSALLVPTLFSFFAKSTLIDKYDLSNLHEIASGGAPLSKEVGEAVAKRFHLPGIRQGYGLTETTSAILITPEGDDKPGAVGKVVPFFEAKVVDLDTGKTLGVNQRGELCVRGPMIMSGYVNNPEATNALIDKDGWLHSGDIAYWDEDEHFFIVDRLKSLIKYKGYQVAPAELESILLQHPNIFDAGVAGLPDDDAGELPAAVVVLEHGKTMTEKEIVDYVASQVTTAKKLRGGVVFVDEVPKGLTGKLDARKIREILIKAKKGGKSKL
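Biochemical qHTS of compounds, final roughly 60 µM downward over six points, against 10 nM purified firefly luciferase using Km concentrations of substrates (10 uM D-luciferin, 10 uM ATP) in Tris acetate pH 7.5 buffer; luminescence output.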
SMN2 splice up – enhancers of SMN2 splice variant expression; HEK293 SMN2-luciferase splicing reporter, luminescence, 30-36 h; Potency, µM (titrated, usually from 46.1 µM), without a hit: at the top dose activity change, positive = activation, hits mostly activators; hit rate 2.8% among 210,000; further: % of control where 0% means no effect; nearly all actives have a fitted effect of over 55% in size
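qHTS luciferase splicing reporter: luminescence rises when SMN2 exon 7 is included in transfected HEK293 cells. Compound exposure lasted 30-36 h at 37C, with 4.5 mM final sodium butyrate as control, followed by a ONE-Glo read.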
NPC1 prom act – activators of NPC1 promoter; Huh7 NPC1 promoter luciferase reporter, 24 h; Potency, µM (series often up to 9.22 µM), for the others: at the top dose activation, hits mostly activators; hit rate 2.4% among 320,000; further: % of control where 0% means no effect; nearly all actives have a fitted effect of over 60% in size
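Luciferase expression driven by the NPC1 promoter was measured in stably transfected Huh7 cells after a 24 h compound incubation, using a luciferase reagent and a luminescence read.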
* hit, by the source's call; ? = inconclusive; . = no result shown; [ ] = another dose, or the depositor's remark. The call rests on the fitted dose curve; in most records, active means well fitted curve in the direction sought with a large enough effect; inconclusive means small, poorly fitted or top-dose-only effect, or another doubt; inactive means no such curve, though single readings can be large; an effect the other way counts as inactive or inconclusive. Potency means the concentration at half of the fitted maximal effect.

SMILES	ELG1 genotoxic	Rab9 promoter act	p53 reactivator	FLuc counter	SMN2 splice up	NPC1 prom act
CC1(C)OC2CC3C4CC(F)C5=CC(=O)CC[C@@]5(C)C4C(O)C[C@@]3(C)[C@]2(C(=O)CO)O1 (stereo not given in full)	.	.	.	.	5%	.
Oc1cccc(/C=N/Nc2cccc3cccnc23)c1	?	?	?	0.67µM*	.	?
Brc1ccc(OCc2cn3ccccc3n2)cc1	?	0.63µM*	-4%	2.7µM*	10µM*	1.6µM*
COc1ccc(-c2csc(N3CCC(c4ccccc4)C3)n2)cc1 (stereo not given)	12%	?	18%	4.3µM*	-23%	?
O=C(Nc1nc2ccc([N+](=O)[O-])cc2s1)C1CCCO1 (stereo not given)	?	2.2µM*	18%	15µM*	?	?
Cc1ccc(CSc2cc(C)[nH]c(=O)n2)cc1	18%	10%	0%	-7%	.	14%
O=C(CSc1nc(-c2ccccc2)nc2ccccc12)Nc1nccs1	1%	2%	-6%	0%	-12%	-1%
C#CCSc1nnc(-c2ccc([N+](=O)[O-])cc2)o1	16%	3.2µM*	18%	?	20%	26%
O=C(NNC(=O)c1cc(Cl)ccc1O)c1cccs1	9%	25%	?	21µM*	.	26%
CCOC(=O)C1C(=O)C=C(c2ccc(C)cc2)CC1c1ccco1 (stereo not given)	0%	18%	3%	12µM*	-3%	2%
Cc1ccc(S(=O)(=O)N[C@H](CN)C(=O)O)cc1	.	.	.	.	-2%[9.22 µM]	.
O=C(NCCCSc1ccccc1)c1cnc(Cl)c(Cl)c1	-2%	0%	3%	-10%	.	-10%
O=C(N/N=C/c1cccc([N+](=O)[O-])c1)c1cc2c(ccc3ccccc32)o1	14%	-5%	-2%	-4%	-5%	?
NNC(=O)/C=C/c1ccc(Cl)cc1Cl	-2%	18%	2%	?	5%	2%
CCOC(=O)c1cccc(NS(=O)(=O)c2cc3c(cc2C)NC(=O)CO3)c1	.	.	.	5%	.	.
Cc1occc1C(=O)O/N=C(\N)c1ccc(Cl)cc1	?	4µM*	?	9.5µM*	.	?
COc1ccc(Cn2c(C3CC3)nc3ccc(NC(C)=O)cc3c2=O)cc1	?	1.6µM*	?	11µM*	11µM*	2.2µM*
CN(C)c1ccc(/C=C2\SC(=O)N(CC(O)Cn3c4ccccc4c4ccccc43)C2=O)cc1 (stereo not given)	-2%	-2%	1%	2%	-10%	0%
O=C(NC1CC(=O)N(c2cccc(F)c2)C1)c1ccc(Br)o1 (stereo not given)	.	.	.	1%	.	.
Cc1cc(OCC(=O)N(C)C2CCCCC2)cc(C)c1Cl	?	2%	15%	?	23%	12%
Cc1ccccc1NC(=O)c1cc2ccccc2o1	7.3µM*	?	.	8.5µM*	.	4µM*
O=C(COc1ccccc1[N+](=O)[O-])Nc1ccc2c(c1)OCO2	9.2µM*	2.2µM*	2%	4.8µM*	13µM*	2.5µM*
COc1ccc(N2C=C3C(=O)C(C)(OC(=O)C4CCCC4)C(=O)C=C3C=C2c2ccsc2)cc1 (stereo not given)	.	.	.	.	5%[9.22 µM]	.
Cc1ccc(/C=C2\C(=O)ON=C2c2ccccc2)o1	1%	-12%	-2%	1.1µM*	.	1%
Cc1c(C(=O)NCc2cccs2)oc2ccc(S(=O)(=O)N3CCOCC3)cc12	-4%	0%	-9%	3%	?	2%
SMILES	ELG1 genotoxic	Rab9 promoter act	p53 reactivator	FLuc counter	SMN2 splice up	NPC1 prom act
O=C(CSc1nnc(C2CCCCC2)o1)Nc1ccccc1Cl	?	3.5µM*	?	?	.	?
O=C(Nc1ccc(N2CCOCC2)c(Cl)c1)c1ccc(Cl)cc1	-16%	29%	10%	17µM*	-86%	14%
CC1=NN(C(N)=S)C(=O)C1N=Nc1ccc(F)cc1 (stereo not given)	23µM*	3.5µM*	25µM*	11µM*	.	2.5µM*
COC1C(O)CC(=O)OC(C)C/C=C/C=C/[C@@H](OC2CCC(N(C)C)C(C)O2)C(C)C[C@@H](CC=O)[C@@H]1O[C@H]1OC(C)[C@H](O[C@@H]2C[C@@](C)(O)C(O)C(C)O2)C(N(C)C)C1O (stereo not given in full)	.	.	.	.	0%	.
COc1ccc(N=Cc2sc(O)c3ccccc23)cc1	16%	1.6µM*	?	3.8µM*	2.8µM*	?
Cc1ccc(C(=O)Nc2cccc(S(=O)(=O)N3CCOCC3)c2)cc1[N+](=O)[O-]	-4%	0%	2%	-1%	.	3%
CCOC(=O)C1=C(C)NC(C)=C(C(=O)OCC)C1C(=O)OCC(=O)NCCc1ccccc1	-2%	.	-6%	.	.	.
CSc1ccc(CNc2ccccn2)cc1	?	?	?	15µM*	12%	?
COC(=O)c1ccc(-c2sc3nc(N4CCOCC4)c4c(c3c2N)CC(C)(C)OC4)o1	1%	0%	2%	-2%	32µM*	1%
COc1cccc(NC(=O)Nc2ccc(CC(=O)O)cc2)c1	1%	2%	-2%	19µM*	-8%	-7%
Cc1ccc(NCC(=O)N2CCN(S(=O)(=O)c3ccccc3)CC2)cc1F	1%	-6%	-7%	-1%	.	0%
O=C(/C=C/Sc1ccc(C(F)(F)F)cn1)c1ccccc1	6%	-38%	26%	0.54µM*	.	-14%
Cc1ccc(NC(=O)C2CCC(CNS(=O)(=O)c3cccc4nsnc34)CC2)c(Cl)c1 (stereo not given)	.	.	.	-1%	9%	.
CCCCSc1ccc2nc(-c3ccc(C#N)cc3)cn2c1	4%	?	?	4.8µM*	?	?
COc1cc(Cl)ccc1OCc1cc(C(=O)N2CCCCCCC2)no1	3%	11%	5%	?	.	3%
CCOC(=O)c1nn(-c2ccc3c(c2)OCO3)cc1O	?	?	24%	12µM*	?	3.2µM*
CN(C)CCNC(=O)CCCn1c(=O)c2cccn2c2ccccc21	.	.	.	15µM*	.	.
CCOC(=O)c1ccc(Nc2nc(N)c3cc(OC)c(OC)cc3n2)cc1	13%	8%	14%	7.6µM*	4%	2%
S=C(Nc1ccc2nsnc2c1)N1CCCC1	8%	26%	19%	?	.	14%
O=C(Nc1cccnc1)c1ccc(Br)s1	5%	26%	8%	7%[2.3 µM]	-12%	14%
COC(=O)c1ccc(N2NC(=O)/C(=C/c3cc(OC)c(O)c(OC)c3)C2=O)cc1	0%	-9%[1.84 µM]	3%	8.5µM*	.	2%
Cc1cc(/C=C2\SC(=S)N(Cc3ccco3)C2=O)c(C)n1-c1ccccc1	5.2µM*	3.5µM*	?	3µM*	.	?
CCCOc1ccc(/C=N/NC(=O)c2c(-c3ccccc3)noc2C)cc1OC	-5%	5%	8%	0%	.	-3%
